Measurements: the supplement of paper PMC11732987, “Enantioselective OTUD7B fragment discovery through chemoproteomics screening and high-throughput optimisation” (Communications Chemistry, 2025)

Legend:
Test in all cases: log2 ratio of Biotin-Ahx-Ub-VS probe labelling (fragment/DMSO); higher = less target engagement (more negative = stronger competition), active = hit call of the paper (q ≤ 0.05, log2 ratio ≤ -1)
Conditions in all cases: compound concentration: 200 uM; treatment time: 3 h
OTUD6B = target: T1, OTUD6B (UniProt Q8N6M0)
T1 sequence (whole entry): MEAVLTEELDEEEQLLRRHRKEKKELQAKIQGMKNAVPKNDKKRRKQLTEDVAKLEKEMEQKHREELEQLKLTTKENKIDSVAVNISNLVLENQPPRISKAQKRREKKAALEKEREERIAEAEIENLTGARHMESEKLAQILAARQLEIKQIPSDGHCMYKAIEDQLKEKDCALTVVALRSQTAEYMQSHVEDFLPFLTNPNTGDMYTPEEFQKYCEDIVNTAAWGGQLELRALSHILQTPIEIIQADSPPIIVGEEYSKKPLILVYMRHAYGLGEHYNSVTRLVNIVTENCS
In short: (§1)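 Fragment (200 µM) or vehicle was incubated for 3 h with triplicate HEK293T lysate samples of 495 µg, which were then treated with Biotin-Ahx-Ub-VS at 0.5 µM final for 1 h. Labelled DUBs were enriched on NeutrAvidin, digested with LysC and trypsin, and analysed by diaPASEF LC-MS/MS. Values are average log2 fragment/vehicle ratios from an unpaired t-test on global-median-normalised Spectronaut label-free quantities, using proteins with ≥2 unique peptides.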

OTUD7B = target: T2, OTUD7B (UniProt Q6GQQ9)
T2 sequence (whole entry): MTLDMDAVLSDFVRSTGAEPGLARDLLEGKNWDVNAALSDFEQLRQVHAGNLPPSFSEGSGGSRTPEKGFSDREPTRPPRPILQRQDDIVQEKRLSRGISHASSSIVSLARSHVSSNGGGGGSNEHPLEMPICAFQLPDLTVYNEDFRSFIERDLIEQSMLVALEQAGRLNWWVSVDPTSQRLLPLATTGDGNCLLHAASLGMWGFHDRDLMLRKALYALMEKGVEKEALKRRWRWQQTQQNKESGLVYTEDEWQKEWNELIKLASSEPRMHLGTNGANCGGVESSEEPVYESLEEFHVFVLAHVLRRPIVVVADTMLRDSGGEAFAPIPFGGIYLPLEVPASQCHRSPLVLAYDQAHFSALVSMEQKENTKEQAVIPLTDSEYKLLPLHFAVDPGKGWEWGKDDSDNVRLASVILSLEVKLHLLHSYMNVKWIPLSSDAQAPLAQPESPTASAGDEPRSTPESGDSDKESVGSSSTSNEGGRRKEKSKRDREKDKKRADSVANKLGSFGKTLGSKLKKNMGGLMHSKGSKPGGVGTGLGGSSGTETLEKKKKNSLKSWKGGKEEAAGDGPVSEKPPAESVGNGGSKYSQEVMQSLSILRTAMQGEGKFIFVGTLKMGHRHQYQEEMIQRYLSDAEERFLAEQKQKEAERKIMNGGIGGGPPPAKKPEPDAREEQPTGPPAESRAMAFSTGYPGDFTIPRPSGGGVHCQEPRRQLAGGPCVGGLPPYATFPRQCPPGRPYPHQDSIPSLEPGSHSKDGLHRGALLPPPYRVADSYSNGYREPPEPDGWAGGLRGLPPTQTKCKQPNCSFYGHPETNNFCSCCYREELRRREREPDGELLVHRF
In short: as §1

PRPF8 = PRPF8 (UniProt Q6P2Q9)
In short: as §1

PSMD7 = target: T3, PSMD7 (UniProt P51665)
T3 sequence (whole entry): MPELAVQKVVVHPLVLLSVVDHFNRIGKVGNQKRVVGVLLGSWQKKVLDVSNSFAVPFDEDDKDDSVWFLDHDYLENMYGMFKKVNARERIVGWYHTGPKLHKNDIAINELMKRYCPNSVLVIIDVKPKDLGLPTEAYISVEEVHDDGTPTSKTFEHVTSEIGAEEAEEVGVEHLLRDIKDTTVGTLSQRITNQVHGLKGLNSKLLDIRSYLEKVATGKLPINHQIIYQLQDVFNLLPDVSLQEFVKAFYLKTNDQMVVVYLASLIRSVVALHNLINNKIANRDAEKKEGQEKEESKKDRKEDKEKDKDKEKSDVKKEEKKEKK
In short: as §1

UCHL1 = UCHL1 (UniProt P09936)
Chain of UCHL1 (P09936 whole entry, looked up): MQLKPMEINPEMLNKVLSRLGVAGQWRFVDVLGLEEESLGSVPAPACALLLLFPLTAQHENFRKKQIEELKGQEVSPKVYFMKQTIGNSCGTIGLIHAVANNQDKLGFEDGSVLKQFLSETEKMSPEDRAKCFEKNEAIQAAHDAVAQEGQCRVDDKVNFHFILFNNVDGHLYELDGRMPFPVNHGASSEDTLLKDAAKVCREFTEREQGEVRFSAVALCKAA
In short: as §1

UCHL3 = target: T4, UCHL3 (UniProt P15374)
T4 sequence (whole entry): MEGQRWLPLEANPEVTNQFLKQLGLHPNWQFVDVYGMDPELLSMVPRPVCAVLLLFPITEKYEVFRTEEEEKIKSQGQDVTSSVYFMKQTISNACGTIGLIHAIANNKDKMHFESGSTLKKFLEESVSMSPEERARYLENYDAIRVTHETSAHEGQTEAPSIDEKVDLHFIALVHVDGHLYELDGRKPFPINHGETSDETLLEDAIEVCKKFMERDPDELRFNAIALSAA
In short: as §1

UCHL5 = target: T5, UCHL5 (UniProt Q9Y5K5)
T5 sequence (whole entry): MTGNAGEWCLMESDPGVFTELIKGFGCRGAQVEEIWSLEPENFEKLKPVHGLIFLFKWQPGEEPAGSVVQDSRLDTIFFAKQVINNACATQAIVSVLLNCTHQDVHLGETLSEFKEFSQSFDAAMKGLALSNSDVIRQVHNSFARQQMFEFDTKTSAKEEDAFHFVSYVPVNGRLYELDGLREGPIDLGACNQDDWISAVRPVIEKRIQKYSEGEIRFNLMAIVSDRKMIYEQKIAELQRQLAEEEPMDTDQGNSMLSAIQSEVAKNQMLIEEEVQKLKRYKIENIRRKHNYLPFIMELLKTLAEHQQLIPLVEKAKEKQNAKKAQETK
In short: as §1

USP10 = USP10 (UniProt Q14694)
Chain of USP10 (Q14694 whole entry): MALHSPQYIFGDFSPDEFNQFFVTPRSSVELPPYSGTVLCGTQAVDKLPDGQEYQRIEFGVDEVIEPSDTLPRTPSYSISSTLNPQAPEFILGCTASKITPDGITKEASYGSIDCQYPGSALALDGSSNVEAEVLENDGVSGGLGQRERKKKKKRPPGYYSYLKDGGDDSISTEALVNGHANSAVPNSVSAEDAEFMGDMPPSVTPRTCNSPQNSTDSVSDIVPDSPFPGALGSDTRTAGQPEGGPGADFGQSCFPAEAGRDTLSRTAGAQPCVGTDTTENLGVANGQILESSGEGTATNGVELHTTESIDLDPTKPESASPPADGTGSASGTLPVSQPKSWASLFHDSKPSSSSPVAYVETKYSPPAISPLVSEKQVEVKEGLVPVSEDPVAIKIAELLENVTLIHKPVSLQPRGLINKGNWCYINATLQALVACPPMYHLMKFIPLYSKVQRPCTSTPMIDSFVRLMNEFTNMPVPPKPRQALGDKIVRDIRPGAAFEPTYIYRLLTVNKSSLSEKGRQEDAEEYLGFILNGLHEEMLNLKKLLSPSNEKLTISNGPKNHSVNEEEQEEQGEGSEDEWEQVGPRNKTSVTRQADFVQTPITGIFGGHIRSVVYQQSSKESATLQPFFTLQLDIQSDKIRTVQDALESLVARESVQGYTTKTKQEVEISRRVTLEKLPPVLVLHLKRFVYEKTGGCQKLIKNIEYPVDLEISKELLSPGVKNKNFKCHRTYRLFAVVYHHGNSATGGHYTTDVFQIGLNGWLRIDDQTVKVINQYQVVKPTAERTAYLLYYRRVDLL
In short: as §1

USP15 = target: T6, USP15 (UniProt Q9Y4E8)
T6 sequence (whole entry): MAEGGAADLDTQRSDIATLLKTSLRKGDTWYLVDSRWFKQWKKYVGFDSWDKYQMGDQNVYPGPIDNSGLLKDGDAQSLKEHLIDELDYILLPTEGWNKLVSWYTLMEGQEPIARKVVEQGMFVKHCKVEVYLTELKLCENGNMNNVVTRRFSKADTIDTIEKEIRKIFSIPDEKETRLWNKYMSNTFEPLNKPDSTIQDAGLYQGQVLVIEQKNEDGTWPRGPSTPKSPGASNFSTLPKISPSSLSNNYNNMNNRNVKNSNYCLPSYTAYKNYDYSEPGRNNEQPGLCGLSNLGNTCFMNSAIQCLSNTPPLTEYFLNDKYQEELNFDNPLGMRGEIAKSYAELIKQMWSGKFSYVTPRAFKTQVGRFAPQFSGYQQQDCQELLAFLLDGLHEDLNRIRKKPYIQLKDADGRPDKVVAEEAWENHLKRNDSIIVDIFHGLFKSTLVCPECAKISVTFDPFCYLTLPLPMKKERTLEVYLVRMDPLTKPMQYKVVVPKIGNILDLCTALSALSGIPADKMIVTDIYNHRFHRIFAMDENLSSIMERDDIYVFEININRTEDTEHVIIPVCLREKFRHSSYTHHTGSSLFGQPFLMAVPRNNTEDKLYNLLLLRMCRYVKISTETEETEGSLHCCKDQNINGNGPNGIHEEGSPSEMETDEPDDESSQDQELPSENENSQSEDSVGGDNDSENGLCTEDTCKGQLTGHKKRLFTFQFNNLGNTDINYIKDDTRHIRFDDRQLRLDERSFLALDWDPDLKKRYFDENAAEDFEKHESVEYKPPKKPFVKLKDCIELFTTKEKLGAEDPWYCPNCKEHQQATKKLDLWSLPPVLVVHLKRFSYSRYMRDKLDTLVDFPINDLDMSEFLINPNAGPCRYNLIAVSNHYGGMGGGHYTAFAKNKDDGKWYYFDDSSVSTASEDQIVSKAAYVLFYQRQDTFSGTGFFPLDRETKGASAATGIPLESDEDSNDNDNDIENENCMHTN
In short: as §1

USP16 = USP16 (UniProt Q9Y5T5)
Chain of USP16 (Q9Y5T5 whole entry, looked up): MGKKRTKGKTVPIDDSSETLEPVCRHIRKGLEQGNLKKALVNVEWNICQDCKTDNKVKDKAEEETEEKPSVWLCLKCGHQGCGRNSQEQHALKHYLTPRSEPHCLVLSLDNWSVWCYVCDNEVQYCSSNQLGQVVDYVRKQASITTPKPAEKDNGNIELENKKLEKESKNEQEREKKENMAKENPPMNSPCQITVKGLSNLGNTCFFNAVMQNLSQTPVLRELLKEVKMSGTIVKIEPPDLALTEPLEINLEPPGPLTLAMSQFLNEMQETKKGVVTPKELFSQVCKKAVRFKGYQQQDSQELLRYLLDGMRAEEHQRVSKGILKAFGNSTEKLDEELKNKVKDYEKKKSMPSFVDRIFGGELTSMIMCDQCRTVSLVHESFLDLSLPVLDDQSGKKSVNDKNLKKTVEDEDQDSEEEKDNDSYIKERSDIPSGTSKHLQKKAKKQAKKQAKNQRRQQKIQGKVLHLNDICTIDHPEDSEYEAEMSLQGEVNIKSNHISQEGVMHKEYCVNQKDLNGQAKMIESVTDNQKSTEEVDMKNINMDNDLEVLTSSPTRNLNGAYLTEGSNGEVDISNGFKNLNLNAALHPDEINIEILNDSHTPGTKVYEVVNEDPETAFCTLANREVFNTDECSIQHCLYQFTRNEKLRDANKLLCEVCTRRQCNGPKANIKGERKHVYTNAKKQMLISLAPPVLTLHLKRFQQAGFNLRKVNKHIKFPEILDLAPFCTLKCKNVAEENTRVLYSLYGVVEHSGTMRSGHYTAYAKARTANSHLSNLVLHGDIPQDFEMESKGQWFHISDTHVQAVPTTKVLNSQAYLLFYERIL
In short: as §1

Measured: log2 ratio of Biotin-Ahx-Ub-VS probe labelling

CC(=O)C1CCCCN1C(=O)CCl (stereo not given)
inactive: OTUD6B 0.00453 | OTUD7B -0.279 | PRPF8 0.0549 | PSMD7 0.203 | UCHL3 0.181 | UCHL5 -0.0871 | USP10 -0.0595 | USP15 -0.162 | USP16 -0.109
active: UCHL1 -1.44
